Here are results for 32 molecules from PubChem BioAssay.

This experiment in a line: sensitizers of A549 cells to miR-34 induction, primary screen, imaging, A549 dox-inducible miR-34, nuclei and caspase counts (AID 1347080). Also: test concentration not given here. Particulars: A549 miR-34 inducible, Hoechst nuclei count, 48 h.
Setting [1] is: stronger effect = lower value, cell number ratio, induced over uninduced.
[2] abbreviates: measured here: relative caspase fold change +Dox/-Dox.
[3] abbreviates: measured here: total cells with miR-34 induction, stronger effect = lower value.
Setting [4] is: measured here: total cells without miR-34 induction.

The source made the active and inactive calls.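 The calls were made as follows: active = compounds whose cell count with miR-34 switched on is under 0.7 times the count with it off; inactive = the rest.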

As for `C=C1C[C@H](O)[C@H](C/C=C\CCCC(=O)O)[C@H]1/C=C/C(=O)CCCCC`, the fold change is 1.11 (inactive) under setting [1] and 1.24 under setting [2]. The cell count by setting is: under setting [3], 5720; under setting [4], 5160.

Regarding `CCCCC[C@H](O)/C=C/[C@@H]1[C@@H](CCCCCCCO)[C@@H](O)C[C@H]1O`, the fold change is 0.922 (inactive) under setting [1] and 1.15 under setting [2]. For the same molecule, the cell count by setting is: under setting [3], 5540; under setting [4], 6010.

With `CS(=O)(=O)NC(=O)CCC/C=C\C[C@H]1C(=O)C[C@@H](O)[C@@H]1/C=C/[C@@H](O)COc1ccccc1`, the fold change under setting [1] was 0.897 (inactive) and the fold change under setting [2] worked out at 1.55. For the same molecule, the cell count under setting [3] came out at 5660 and the cell count under setting [4] was 6300.

`CCCCCC/C=C\CCCCCCCCCCOC(C)=O`: the fold change by setting is: under setting [1], 0.943 (inactive); under setting [2], 0.538. Further, the cell count reads like this: under setting [3], 5570; under setting [4], 5900.

`CCCCCCCCCCCCCCCC(=O)OC[C@H](COP(=O)([O-])OCC[N+](C)(C)C)OC(=O)CCCCCCCCCCCCCCC`: the fold change under setting [1] is 0.881 (inactive) and the fold change under setting [2] is 0.572. Besides, the cell count was 5330 under setting [3] and 6060 under setting [4].

Turning to `CCCCC/C=C/C=C1/C=CC(=O)[C@@H]1C/C=C\CCCC(=O)O`, the fold change under setting [1] was 0.952 (inactive) and the fold change under setting [2] was found to be 1.85. For the same molecule, the cell count came out at 5680 under setting [3] and 5960 under setting [4].

`CCCCC[C@H](O)/C=C/[C@H]1C(=O)C[C@H](O)[C@@H]1C/C=C\CCCC(=O)OC`: the fold change by setting is: under setting [1], 0.892 (inactive); under setting [2], 0.761. For the same molecule, the cell count reads like this: under setting [3], 5010; under setting [4], 5620.

Turning to `CC(C)OC(=O)CCC/C=C\C[C@@H]1[C@@H](/C=C/[C@H](O)C2Cc3ccccc3C2)[C@@H](F)C[C@@H]1O`, the fold change under setting [1] is 0.981 (inactive) and the fold change under setting [2] worked out at 2.25. Moreover, the cell count under setting [3] worked out at 5350 and the cell count under setting [4] was determined as 5450.

Regarding `COC(=O)CCCCCC[C@@H]1[C@@H](CCC(O)C#Cc2ccccc2F)[C@H](O)C[C@@H]1O` (stereo partly drawn), the fold change under setting [1] is 1.01 (inactive) and the fold change under setting [2] worked out at 0.855. Also, the cell count was found to be 5830 under setting [3] and 5780 under setting [4].

For `CCCCC[C@H](O)/C=C/[C@H]1CCC(=O)[C@@H]1C/C=C\CCCC(=O)O`, the fold change is 0.932 (inactive) under setting [1] and 1.35 under setting [2]. Also, the cell count was determined as 6060 under setting [3] and 6510 under setting [4].

`O=C(c1cccs1)c1ccc(OCCCO)c(Cl)c1Cl`: the fold change was 0.896 (inactive) under setting [1] and 0.529 under setting [2]. In addition, the cell count is, setting by setting: under setting [3], 5620; under setting [4], 6270.

In the case of `CCCCC[C@H](O)/C=C/[C@@H]1[C@@H](C/C=C\CCCC(=O)N(CC)CC)[C@@H](O)C[C@H]1O`, the fold change runs as follows: under setting [1], 0.98 (inactive); under setting [2], 0.858. For the same molecule, the cell count under setting [3] is 5500 and the cell count under setting [4] was 5610.

As for `C=C(N)N[C@@H](CCC(=O)O)C(=O)O`, the fold change was 0.873 (inactive) under setting [1] and 0.849 under setting [2]. For the same molecule, the cell count was 8430 under setting [3] and 9660 under setting [4].

Take `CCCCC[C@H](O)/C=C/[C@@H]1[C@@H](C/C=C\CCCC(=O)N(C)C)[C@@H](O)C[C@H]1O`: the fold change is 0.94 (inactive) under setting [1] and 1.13 under setting [2]. For the same molecule, the cell count is, setting by setting: under setting [3], 5150; under setting [4], 5480.

On to `CCCCCCCCCCCCCCCC(=O)OC[C@@H](O)COP(=O)(O)O`, for which the fold change is, setting by setting: under setting [1], 0.985 (inactive); under setting [2], 0.427. Also, the cell count reads like this: under setting [3], 5760; under setting [4], 5850.

Take `CCCCC/C=C\C/C=C\C/C=C\C/C=C\CCCC(=O)S[C@H](COCCCCCCCCCCCCCCCC)COP(=O)([O-])OCC[N+](C)(C)C`: the fold change under setting [1] was 1.09 (inactive) and the fold change under setting [2] stood at 0.9. Moreover, the cell count by setting is: under setting [3], 5810; under setting [4], 5360.

For `O=C(O)CCCCCCCCCCCNC(=O)NC1CCCCC1`, the fold change is 0.963 (inactive) under setting [1] and 0.896 under setting [2]. In addition, the cell count by setting is: under setting [3], 5580; under setting [4], 5790.

As to `CC\C=C/C=C/C=C/C=C\CCCCCCCC(=O)O`, the fold change runs as follows: under setting [1], 0.875 (inactive); under setting [2], 0.385. The cell count runs as follows: under setting [3], 4740; under setting [4], 5410.

As for `CC(C)CCCC(C)CCCC(C)CCCC(C)CC(=O)O` (stereo not drawn), the fold change reads like this: under setting [1], 0.992 (inactive); under setting [2], 0.832. The cell count reads like this: under setting [3], 5990; under setting [4], 6040.

For `CCCCC/C=C\C/C=C\CCCCCCCC(=O)OCC`, the fold change is, setting by setting: under setting [1], 0.908 (inactive); under setting [2], 0.749. The cell count by setting is: under setting [3], 4750; under setting [4], 5230.

`CC(=O)O[C@@]12CO[C@@H]1C[C@H](O)[C@@]1(C)C(=O)[C@H](OC(=O)O)C3=C(C)[C@@H](OC(=O)[C@H](O)[C@@H](NC(=O)c4ccccc4)c4ccccc4)C[C@@](O)([C@@H](OC(=O)c4ccccc4)C12)C3(C)C` (stereo partly drawn): the fold change was 1.13 (inactive) under setting [1] and 0.603 under setting [2]. Further, the cell count reads like this: under setting [3], 1340; under setting [4], 1180.

For the molecule `CCCCC/C=C\C=C\C(O)CCCCCCCC(=O)OC[C@@H](COC(=O)CCCCCCC/C=C\C=C\C(O)CCCCC)OC(=O)CCCCCCC/C=C\C=C\C(O)CCCCC` (stereo partly drawn), the fold change under setting [1] is 1.03 (inactive) and the fold change under setting [2] came out at 1.09. The cell count under setting [3] is 5890 and the cell count under setting [4] was 5740.

As for `CCCCC[C@H](O)/C=C/[C@H]1[C@H](O)CC(=O)[C@@H]1C/C=C/CCCC(=O)O`, the fold change under setting [1] is 0.972 (inactive) and the fold change under setting [2] came to 1.22. Besides, the cell count is, setting by setting: under setting [3], 5510; under setting [4], 5670.

For `CCCCCCCCC#CCCCCCCCC(=O)c1nc2ncccc2o1`, the fold change is 1.03 (inactive) under setting [1] and 1.11 under setting [2]. Also, the cell count amounted to 6180 under setting [3] and 5990 under setting [4].

As for `CCCCC[C@H](O)/C=C/[C@@H]1[C@@H](C/C=C\CCCC(=O)OC)[C@@H](O)C[C@H]1O`, the fold change is, setting by setting: under setting [1], 0.963 (inactive); under setting [2], 1.19. The cell count under setting [3] turned out to be 5860 and the cell count under setting [4] turned out to be 6080.

Regarding `CCCCC[C@@H](O)/C=C/[C@H]1C[C@H]2C[C@@H]([C@@H]1C/C=C\CCCC(=O)O)C2(C)C`, the fold change is 0.917 (inactive) under setting [1] and 0.452 under setting [2]. For the same molecule, the cell count was 5480 under setting [3] and 5970 under setting [4].

`O=C(O)CCC/C=C\C[C@@H]1[C@@H](/C=C/[C@@H](O)Cc2ccccc2)[C@H](O)C[C@@H]1O`: the fold change under setting [1] is 0.969 (inactive) and the fold change under setting [2] was found to be 1.42. Further, the cell count under setting [3] is 6070 and the cell count under setting [4] was found to be 6260.

For `O=C(O)CCC/C=C/C[C@@H]1[C@@H](/C=C/[C@@H](O)COc2cccc(C(F)(F)F)c2)[C@H](O)C[C@@H]1O`, the fold change by setting is: under setting [1], 0.985 (inactive); under setting [2], 1.11. Also, the cell count runs as follows: under setting [3], 6470; under setting [4], 6570.

For `COc1ccc2c(c1)c(CC(=O)Oc1ccc(-c3cc(=S)ss3)cc1)c(C)n2C(=O)c1ccc(Cl)cc1`, the fold change was 0.929 (inactive) under setting [1] and 2.02 under setting [2]. Further, the cell count is, setting by setting: under setting [3], 5100; under setting [4], 5490.

As for `CCCCCCCCCC(=O)CC(=O)N[C@H]1CCOC1=O`, the fold change runs as follows: under setting [1], 0.908 (inactive); under setting [2], 0.275. For the same molecule, the cell count under setting [3] was 6050 and the cell count under setting [4] is 6660.

`CCCCCC(=O)CC[C@H]1C(=O)C[C@H](O)[C@@H]1C/C=C\CCCC(=O)O`: the fold change was 1.27 (inactive) under setting [1] and 1.09 under setting [2]. The cell count worked out at 6060 under setting [3] and 4770 under setting [4].

For `CCCCC[C@@H](O)/C=C/[C@H]1C=CC(=O)[C@@H]1CCCCCCC(=O)O`, the fold change was 0.9 (inactive) under setting [1] and 0.638 under setting [2]. The cell count came to 4870 under setting [3] and 5400 under setting [4].
